Screening results (PubChem BioAssay)
The list is not random: actives were taken first. Their share in the collection is about 10%.
HEK cytotox: cytotoxic compounds in HEK 293 cells; Potency, µM (titrated, usually from 115 µM), hits mostly inhibitors; HEK 293 viability, ATP luminescence (CellTiter-Glo), 48-72 h; 6.6% of 94,000 active; AID 1345083; note: nearly all actives have a fitted effect of over 60% in size
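HEK 293 seeded at 250 cells/well receive compound via pintool. After 48 or 72 hr at 37 degree Celsius, 5% CO2 and 95% humidity, CellTiter-Glo is dispensed and luminescence read following 10 min at room temperature.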
FLuc inh: blocks purified firefly luciferase enzyme activity; P08659; purified P. pyralis luciferase, luminescence, biochemical; Potency, µM (series often up to 115 µM), actives largely listed as inhibitors; 2.5% of 76,000 active; AID 1347043; note: nearly all actives have a fitted effect of over 65% in size
Target sequence (P08659 whole entry, looked up): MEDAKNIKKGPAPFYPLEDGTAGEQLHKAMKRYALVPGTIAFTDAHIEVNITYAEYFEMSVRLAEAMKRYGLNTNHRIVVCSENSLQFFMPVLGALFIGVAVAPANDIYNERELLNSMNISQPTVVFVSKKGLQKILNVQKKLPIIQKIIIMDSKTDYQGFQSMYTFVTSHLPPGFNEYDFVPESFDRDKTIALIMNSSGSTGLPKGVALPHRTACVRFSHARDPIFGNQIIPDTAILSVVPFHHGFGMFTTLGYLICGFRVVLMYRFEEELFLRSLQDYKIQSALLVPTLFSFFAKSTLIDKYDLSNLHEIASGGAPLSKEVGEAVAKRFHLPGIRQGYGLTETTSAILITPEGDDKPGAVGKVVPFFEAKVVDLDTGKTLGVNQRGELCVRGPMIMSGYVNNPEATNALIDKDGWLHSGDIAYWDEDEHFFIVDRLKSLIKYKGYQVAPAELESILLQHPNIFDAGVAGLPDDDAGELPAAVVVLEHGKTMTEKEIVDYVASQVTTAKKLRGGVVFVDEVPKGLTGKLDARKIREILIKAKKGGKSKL
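Luminescence read by CCD imaging after purified firefly luciferase (10nM final) was added to substrate buffer holding 10uM D-luciferin and 10uM ATP, pH 7.5, pre-dosed with compound.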
GPT2 inhibitor: blocks human glutamate pyruvate transaminase 2 | Q8TD30 | Recombinant GPT2, coupled pyruvate oxidase/HRP Amplex Red fluorescence | Potency, µM (highest dose often 57.7 µM), usual class: inhibitors | 0.25% of 100,000 active; note: nearly all actives have a fitted effect of over 60% in size
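Inhibition is scored from Amplex Red fluorescence generated when pyruvate oxidase and HRP act on pyruvate released by GPT2. Reactions contain 10ng/uL enzyme, 250uM a-KG and 2mM L-alanine and run 30 min at room temperature.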
3T3 cytotox: NIH 3T3 cell cytotoxicity; NIH 3T3 viability, CellTiter-Glo ATP luminescence, 48-72 h; Potency, µM (top dose mostly 96.7 µM), actives largely listed as inhibitors; 4.3% of 94,000 active; note: nearly all actives have a fitted effect of over 55% in size
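Luminescent ATP readout (CellTiter-Glo, 10 min RT) after 48 or 72 hr compound exposure of NIH 3T3 cells seeded at 400 cells/well in 1536-well format; quantitative HTS.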
NPR1 antag: antagonists of human natriuretic peptide receptor Npr1. Potency, µM (top dose mostly 46.3 µM), hits mostly inhibitors. HEK293 hNpr1 GloSensor cGMP, ANP-stimulated luminescence. 1.6% of 76,000 active. P16066; calls by dose curve; note: nearly all actives have a fitted effect of over 60% in size
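Compound pre-incubated 30 min at room temperature on GloSensor-loaded HEK293 cells stably carrying hNpr1 and the pGS-40F cGMP biosensor. Stimulation uses hNppA at 0.1 nM final; luminescence is taken at baseline and 20 min post-agonist.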
Of the large screens only hits and unclear results are named; the others gave an inactive call; ! = not active in a repeat. Unless noted, calls come from the whole dose curve; as a rule, active = well fitted curve in the direction sought with a large enough effect; inconclusive = small, poorly fitted or top-dose-only effect, or another doubt; inactive = no such curve, though single readings can be large; an effect the other way counts as inactive or inconclusive.

CCN1c2cc(C(=O)Nc3ccc4c(c3)CCC4)ccc2C(=O)N2CCCCC21 (stereo not given)	HEK cytotox 22µM, FLuc inh inconclusive, 3T3 cytotox 13µM
CCOC(=O)c1cccc(NC(=O)C2=CC(C)(C)Oc3ccc(OC)cc32)c1	HEK cytotox 25.1µM, 3T3 cytotox 28.2µM (no result: FLuc inh, GPT2 inhibitor, NPR1 antag)
CC(C)(Oc1nn(CCN2CCOCC2)c2ccccc12)C(=O)NCc1ccccc1	HEK cytotox inconclusive
CCN1CCN(CC(O)COc2cccc(CNC3(c4ccccc4)CC3)c2)CC1 (stereo not given)	HEK cytotox 32µM, 3T3 cytotox inconclusive
O=C(c1cccc(Cl)c1)N1CCC2(CC1)Cc1ccccc1NC2=O	HEK cytotox inconclusive, 3T3 cytotox inconclusive
COCCN1Cc2ccc(NCC(C)C)nc2C(C)(C(=O)Nc2ccccc2)C1 (stereo not given)	HEK cytotox inconclusive, 3T3 cytotox inconclusive
c1cnc2nc(C3CCNC3)[nH]c2c1 (stereo not given)	none
CCC(=O)N1CCC(O)(c2ccccc2)[C@H](N(C)C)C1 (stereo not given in full)	none
Cc1nc(-c2ccccc2)n(CC(=O)Nc2cccc(Cl)c2)c(=O)c1CCO	HEK cytotox 25.1µM, 3T3 cytotox inconclusive, NPR1 antag inconclusive
COCCN(C)C(=O)C1(C)CN(Cc2ccccc2)Cc2ccc(NCC(C)C)nc21 (stereo not given)	HEK cytotox 79µM, 3T3 cytotox inconclusive
CCc1nc2c(c(-c3ccc(O)cc3)n1)CN(Cc1cccc(C(F)(F)F)c1)CC2	HEK cytotox inconclusive, 3T3 cytotox inconclusive
COc1ccc(C(=O)Nc2ccc([C@H]3OCC(=O)N(Cc4ccc(F)cc4)[C@@H]3CO)cc2)cc1	HEK cytotox inconclusive, FLuc inh 44.7µM
COCC(=O)N1CCCC(c2nn(-c3ccc(F)cc3)c(=O)[nH]2)C1 (stereo not given)	none
CN1CCN(C(=O)C[C@@H]2CCNC[C@@H]2Cc2cc(-c3ccc(C(C)(C)C)cc3)on2)CC1	HEK cytotox inconclusive, 3T3 cytotox 79.4µM
COc1ccc(C(=O)N2CCC3(CC2)N=C(c2ccccc2)NO3)cc1F	none
Cc1ccc(-c2ccc3c(n2)CN(C)C(=O)CO3)cc1	HEK cytotox inconclusive, FLuc inh 89.1µM, 3T3 cytotox inconclusive, NPR1 antag inconclusive
CC(C)N1C(=O)C2(CCCCC2)C1C(=O)N1CCN(c2ccccn2)CC1 (stereo not given)	none
Cc1ccccc1C(=O)N1CCC2(C1)C(=O)N(CCc1ccccc1)c1ccccc12 (stereo not given)	HEK cytotox 39.8µM!, 3T3 cytotox inconclusive
COc1ccc(Nc2ccnc(N3CCC(N[S+](=O)([O-])c4ccccc4)CC3)n2)cc1	HEK cytotox inconclusive, 3T3 cytotox inconclusive (no result: FLuc inh, NPR1 antag)
COC(=O)N1CCN(c2nccc(Nc3ccc(OC)cc3)n2)CC1	HEK cytotox inconclusive, 3T3 cytotox inconclusive (no result: FLuc inh, NPR1 antag)
CCOC(=O)c1cn(C2CN(C(=O)Nc3ccc(F)cc3F)C2)nn1	none
O=C(c1ccccc1Cl)N1CCC2(C1)C(=O)N(CCc1ccccc1)c1ccccc12 (stereo not given)	HEK cytotox 39.8µM!, 3T3 cytotox inconclusive
COc1ccc(-c2nc(CN3CCN(CCO)CC3)c(C)o2)c2ccccc12	HEK cytotox inconclusive, 3T3 cytotox inconclusive
O=C(CC1CCCCC1)N1CCC2(CC1)CC(N(Cc1ccc(F)cc1)C1CC1)CCO2 (stereo not given)	HEK cytotox 50.1µM, 3T3 cytotox inconclusive
CCOC(=O)C1CCN(C(=O)c2cc(Cn3ccnc3C(C)C)[nH]n2)CC1	none
CN(C)c1ccc(-c2ccnc(N[C@H]3CO[C@H]4[C@@H]3OC[C@H]4OC(=O)Nc3cccc(C(F)(F)F)c3)n2)cc1	HEK cytotox 31.6µM, 3T3 cytotox inconclusive
COc1ccc(OCc2nc(C)c(CCO)c(=O)n2CC(=O)Nc2cc(OC)ccc2OC)cc1	none
CN1CCCN(C(=O)Cc2ccc(OC(F)(F)F)cc2)c2ccccc21	HEK cytotox inconclusive, 3T3 cytotox 39.8µM
N#Cc1ccc(CN2CCCCCCNC(=O)[C@@H]3C[C@@H](C(=O)N4CCc5ccccc5C4)C[C@@H]32)cc1	HEK cytotox inconclusive, 3T3 cytotox inconclusive
CC(C(=O)NCc1ccccc1)N1C(=O)COc2ccc(C(=O)COc3ccc(Cl)cc3)cc21 (stereo not given)	HEK cytotox 89µM, 3T3 cytotox inconclusive
O=C(CC1CCOCC1)N1CCN(c2ncccn2)CC1	none
CC(C)(Oc1nn(Cc2cccc(Cl)c2)c2ccccc12)C(=O)NCCN1CCOCC1	HEK cytotox 50µM, 3T3 cytotox inconclusive
Cc1ccc(C2Cn3nnc(C(=O)N4CCC(C(=O)Nc5ccc(Cl)c(C)c5)CC4)c3CO2)cc1 (stereo not given)	FLuc inh 35.5µM
